Screening data from PubChem.
AMA1-RON2 inh – AMA1-RON2 (P. falciparum) interaction inhibition; AlphaScreen AMA1-biotinylated RON2 peptide binding; Potency, µM (highest dose often 58.2 µM), for the others: at the top dose activity change, negative = inhibition, hits mostly inhibitors; 0.2% of 360,000 active;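 also: 0% = vehicle wells and -100% = peptide control; nearly all actives have a fitted effect of over 45% in size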
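AMA1 (3D7) with his tag at 25 nM final met compounds first, then biotinylated RON2 peptide at 25 nM; detection used donor plus acceptor beads, 10 µg/mL apiece, read by AlphaScreen after 30 min at room temperature.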
Pf growth 48h – P. falciparum growth inhibition at 48 hours (one generation); P. falciparum luciferase growth in erythrocytes, 48 h; Potency, µM (doses to about 28.7 µM), for inactives: at the highest dose activity change, negative = inhibition, hits mostly inhibitors; 5.9% of 310,000 active; AID 504832; also: % is scaled to controls: 0 for no effect and ±100 for the full control effect
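Growth was read as firefly luciferase luminescence after a 48 h, 37 C, 5% CO2 exposure of compounds to reporter-bearing P. falciparum cultures (0.1% parasitemia, 2% hematocrit final) in Albumax-supplemented RPMI 1640.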
Pf growth 96h – inhibits malaria parasite growth, 96 h. P. falciparum luciferase reporter growth, 96 h. 6.9% of 320,000 active. Potency, µM (top dose mostly 28.7 µM), inactives show top-dose activity change, negative = inhibition, most hits filed as inhibitors. AID 504834; also: % is scaled to controls: 0 for no effect and ±100 for the full control effect
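P. falciparum expressing integrated firefly luciferase grown in erythrocytes (2% hematocrit, 0.05% parasitemia final) with compounds for 96 hours at 37 C, 5% CO2. Growth inhibition read as loss of luminescence after adding luciferase detection reagent.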
SARS PLpro yeast – inhibitors of SARS-CoV papain-like protease in yeast | S. cerevisiae expressing SARS-CoV PLpro, growth rescue | Potency, µM (series often up to 32.9 µM), inactives show top-dose activity, positive = growth rescue, usual class: activators | 0.19% of 330,000 active; calls by dose curve; also: 0% is about no effect; nearly all actives have a fitted effect of over 55% in size
The depositor's hits bear a star; ? = inconclusive; · = not tested or not shown. The list is not random: actives were taken first. Their share in the collection is about 9.4%. Unless noted, calls follow the shape of the dose curve; as a rule, active = well fitted curve in the direction sought with a large enough effect; inconclusive = small, poorly fitted or top-dose-only effect, or another doubt; inactive = no such curve, though single readings can be large; an effect the other way counts as inactive or inconclusive. Potency is read from the fitted curve at half-maximal effect.

SMILES	AMA1-RON2 inh	Pf growth 48h	Pf growth 96h	SARS PLpro yeast
C=CCNC(=O)C(=O)c1c(-c2ccccc2)[nH]c2ccccc12	3.2%	12.6%	?	20.6%
N/C(=C\C(=O)c1cc(Cl)ccc1O)C(Cl)(Cl)Cl	-0.8%	2.94µM*	10.4µM*	-3.9%
CCOC(=O)N1CCN(C(=O)c2cn(CC(C)C)c(=O)c3c2c2ccccc2n3C)CC1	1.7%	10.4µM*	34.2%	13.3%
CN1CCN(S(=O)(=O)c2ccc(Sc3nnc(-c4cccs4)n3-c3ccccc3)nc2)CC1	-14.1%	7.38µM*	?	0.4%
COc1ccc2nc(C)cc(NCc3ccc(F)cc3)c2c1	-21.7%	?	2.62µM*	1.1%
CCCOc1cccc(-c2nn(-c3ccccc3)cc2/C=C(\C#N)C(=O)NCCCn2ccnc2)c1	28.6%	2.08µM*	10.4µM*	-15.1%
CC(=O)c1cccc(NC(=O)CCCCCn2nnc3ccccc3c2=O)c1	1.1%	6.57µM*	3.29µM*	-0.9%
COc1ccc(NC(=O)CSc2ccc(-c3cccs3)nn2)c(OC)c1	-1.6%	?	?	-2.0%
O=C(Nc1ccc(Cl)cc1C(=O)O)c1ccc2c(c1)C(=O)N(Cc1ccco1)C2=O	-14.7%	-4.7%	10.7%	-1.1%
COc1cccc(CN(CC(=O)NCc2ccccc2)S(=O)(=O)CCl)c1	-0.2%	13.1%	41.6%	-7.0%
O=C(CCc1nnc2n(Cc3ccc(Cl)cc3)c(=O)c3ccccc3n12)NCCN1CCCC1	-0.8%	?	?	0.1%
COc1cc(NC(=O)Cn2c(-c3cncs3)nc3ccccc32)cc(OC)c1OC	-6.0%	2.33µM*	17.6%	7.1%
Cc1ccccc1NC(=O)c1cccc(NC(=O)c2ccccc2C(=O)O)c1	2.6%	·	·	·
COc1ccccc1[C@@H]1C(c2cccc(C)c2)=NN(c2ccccc2)[C@H]1C(=O)N1CCOC1=O	30.3%	13.1µM*	10.4µM*	7.5%
Fc1ccccc1-c1nc2c(s1)CCc1onc(-c3ccc(Br)cc3)c1-2	-3.3%	·	·	·
CCc1cccc(C)c1NC(=O)c1cc(-c2ccncc2)nc2ccccc12	-7.5%	10.4µM*	9.28µM*	-2.4%
Cc1ccc(-n2nc3cc(C)c(N)cc3n2)cc1	-4.3%	134.7%	·	-3.6%
CCCC(=O)c1ccc(N2CCN(S(=O)(=O)c3ccccc3)CC2)c(F)c1	8.0%	?	24.0%	-0.9%
O=C(O)CCNC(=O)/C(=C/c1ccco1)NC(=O)c1ccco1	57.5%	-6.0%	?	7.5%
O=C(NC1CCC(NC(=O)C(F)(F)C(F)F)CC1)C(F)(F)C(F)F (stereo not given)	11.5%	·	13.1µM*	-0.2%
O=C(NCCCCC(NC(=O)C1CCCCC1)C(=O)O)c1ccccc1 (stereo not given)	-1.0%	?	8.28µM*	2.8%
CCOC(=O)C1CCN(c2cc(=O)n(-c3ccccc3Cl)c(=O)[nH]2)CC1	11.5%	1.85µM*	13.2%	?
Cn1c(CCN2CCCCC2)nc2cc(NC(=O)COc3ccc(Cl)cc3)ccc21	4.2%	?	?	2.3%
C=CCNC(=O)C(=O)NCC(c1ccc2c(c1)OCO2)N1CCOCC1 (stereo not given)	-9.4%	19.9%	37.1%	-8.9%
O=C(Cc1cccs1)Nc1ccc(Cl)c(S(=O)(=O)N2CCOCC2)c1	4.0%	10.4µM*	?	0.6%
SMILES	AMA1-RON2 inh	Pf growth 48h	Pf growth 96h	SARS PLpro yeast
CCN(CC)c1ccc(NC2CC(=O)N(CCc3ccc(OC)cc3)C2=O)cc1 (stereo not given)	-20.2%	4.65µM*	1.85µM*	3.7%
O=C(Nc1ccc(SC(F)F)cc1)c1cc(-c2ccncc2)nc2ccccc12	0.0%	?	5.22µM*	-0.8%
COc1ccc(CNC(=O)C2CCN(S(=O)(=O)c3c(C)noc3/C=C/N(C)C)CC2)cc1	0.0%	-26.2%	?	-0.9%
CC(NC(=O)c1ccco1)C(c1cccs1)N1CCN(c2ccccc2)CC1 (stereo not given)	-5.9%	11.7µM*	13.1µM*	2.6%
CCN(C(=O)C1=COCCO1)c1nc2c(C)cccc2s1	7.5%	44.3%	73.6%	-13.3%
CN1CCN(CCc2nc3cc(NC(=O)COc4ccc(Cl)cc4)ccc3n2C)CC1	33.2%	?	9.28µM*	-3.4%
CCOc1ccc(NC(=O)c2ccco2)cc1S(=O)(=O)N1CCCC1	-12.5%	?	?	-0.6%
COc1cc(/C=N/Nc2cc(C)nc(NS(=O)(=O)c3ccc(C)cc3)n2)ccc1O	34.3%	17.1%	0.6%	-0.3%
CC(=O)Nc1sc(C)c(C)c1C(=O)OCCOc1ccccc1	-16.2%	87.5%	90.5%	-3.6%
CCCCN(C(=O)CCCSc1nc2ccccc2[nH]1)c1c(N)n(Cc2ccccc2)c(=O)[nH]c1=O	2.8%	?	?	-7.9%
COc1cccc(NC(=O)c2ccc(S(=O)(=O)N3CCCC3)cc2)c1	-18.2%	-5.8%	0.0%	-2.3%
COc1ccccc1N1CCN(S(=O)(=O)c2ccc(-n3cnnn3)c(C)c2)CC1	-2.8%	-3.5%	1.65µM*	7.4%
CCN(CC)CCN1C(=O)c2ccccc2NC1c1ccc(Br)cc1 (stereo not given)	-10.9%	1.04µM*	13.1µM*	-2.4%
Fc1ccc(-c2nnc3ccc(N4CCCC4)nn23)cc1	-3.0%	-2.7%	-13.9%	-0.6%
CCCc1[nH]c(=O)c(C#N)c2c1COC(C)(C)C2	-0.1%	·	1.65µM*	-5.6%
O=C(CN1C(=O)C2CCCCC2C1=O)Nc1nc(-c2ccccn2)cs1 (stereo not given)	4.9%	·	?	-11.1%
CCn1cnc2c(Nc3cc(F)cc(F)c3)nc(C#N)nc21	·	0.828µM*	0.294µM*	-0.4%
